Results as given in PubChem BioAssay (Tox21).
“And” between values parts separate entries of the source, which are not always exact repeats. Equal values may be shown once. Inconclusive results are not listed. Where a structure was tested more than once in an assay, its records may differ in their call. The source made the active and inactive calls. Unless noted, calls follow the shape of the dose curve; as a rule, active = well fitted curve in the direction sought with a large enough effect in the repeat runs; inconclusive = weak or mixed curves; inactive = no such curve, though single readings can be large; an effect the other way counts as inactive or inconclusive.

How the values were obtained:
[1] = target: Retinoic acid receptor RXR-alpha (Homo sapiens) (UniProt P19793); test: qHTS assay to identify small molecule agonists of the RXR signaling pathway (AID 1159527; calls by dose curve; also: nearly all actives have a fitted effect of over 35% in size)
Outline: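 16 hr incubation of compound-treated RXR-alpha-UAS-bla HEK 293T cells (2% charcoal-stripped FBS, 37 C) preceded a 2 hr room-temperature LiveBLAzer FRET substrate step and blue/green fluorescence measurement.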

[2] = qHTS assay to identify small molecule antagonists of the retinoid acid receptor (RAR) signaling pathway - cell viability counter screen (AID 1159551); also: nearly all actives have a fitted effect of over 35% in size
Outline: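 ATP-based viability, C3RL4 cells, 6 h at 37 C with 1 uM final retinol co-added after compound; luminescence read 30 min post CellTiter-Glo, RT.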

[3] = qHTS assay to identify small molecule antagonists of the retinoic acid receptor (RAR) signaling pathway (AID 1159552; also: nearly all actives have a fitted effect of over 50% in size; also: potency is read from the fitted curve at half-maximal effect)
Outline: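 C3RL4 RARE-luc cells, overnight plating; retinol 1 uM final added right after compound; 6 hr 37 C; luciferase read at 30 min RT.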

[4] = qHTS assay to identify small molecule agonists of the retinoic acid receptor (RAR) signaling pathway (AID 1159553); also: potency is read from the fitted curve at half-maximal effect
Outline: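 Quantitative high-throughput format: the Tox21 10K library was tested on C3RL4 RARE-luciferase cells for 6 hr at 37 C and 5% CO2, with luminescence measured after a 30 min room-temperature reagent step.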

[5] = qHTS assay to identify small molecule agonists of the RXR signaling pathway - cell viability counter screen (AID 1159529); also: nearly all actives have a fitted effect of over 50% in size; also: potency is read from the fitted curve at half-maximal effect;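 as to activity change, negative = cytotoxicity: HEK 293T cells carrying an RXR-alpha UAS beta-lactamase reporter; series mostly up to about 77 µM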
Outline: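 In this parallel viability measure, GeneBLAzer RXR-alpha HEK 293T cells (2% charcoal-stripped FBS) were given a 5 hr preincubation, treated with compounds 16 hr at 37 C, and read by CellTiter-Glo luminescence.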

[6] = qHTS assay to identify small molecule antagonists of the estrogen related receptor (ERR) signaling pathway - cell viability counter screen (AID 1224818);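 also: series mostly up to about 46 µM; viability measured after 17.5 h of compound exposure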
Outline: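 Quantitative high-throughput viability counter screen in ERR cells. Compounds (DMSO) incubated 17.5 h at 37 C; read-out was CellTiter-Fluor fluorescence.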

[7] = qHTS assay to identify small molecule antagonists of the estrogen related receptor signaling pathway with the pleiotropic PPARgamma coactivator (PGC) cell viability counter screen (AID 1224822; also: series mostly up to about 46 µM)
Outline: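 Cytotoxicity in the PGC/ERR cell line is assessed with CellTiter-Fluor, read as fluorescence intensity 30 min after reagent addition, following 17.5 h compound treatment at 37 C.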

[8] = qHTS assay to identify small molecule antagonists of the estrogen related receptor (ERR) signaling pathway (AID 1224819;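 also: luminescence from an ERR-driven luciferase reporter measured with One-Glo reagent; series mostly up to about 46 µM; nearly all actives have a fitted effect of over 50% in size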)
Outline: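 ERR reporter cell line (NTP) plated at 2,000 cells/well, settled 6 h at 37C/5% CO2, then exposed to LOPAC compounds for 18 h at 37C. One-Glo luciferase luminescence read after 30 min at room temperature.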

[9] = qHTS assay to identify small molecule agonists of the estrogen related receptor (ERR) signaling pathway (AID 1224820)
Outline: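 Following a 6 h settling period, 2,000 ERR cells per well receive DMSO-dissolved compounds by pin tool and incubate 18 h at 37 C; agonist activity is scored from One-Glo luminescence read 30 min post-addition.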

[10] = system: estrogen-related receptor alpha (ERRalpha) with PGC-1alpha coactivator, human; test: qHTS assay to identify small molecule antagonists of the estrogen related receptor signaling pathway with the pleiotropic PPARgamma coactivator (PGC) (AID 1224821; calls by dose curve;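 also: series mostly up to about 46 µM; lower luminescence signal means antagonism of PGC/ERR signalling; nearly all actives have a fitted effect of over 50% in size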)
Outline: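 Screening used NTP's PGC/ERR cells, dosed via pin tool with compound in DMSO alongside positive and negative controls. After 18 h at 37 C, One-Glo reagent sat 30 min at room temperature before luminescence detection.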
% is scaled to controls: 0 for no effect and ±100 for the full control effect.

Chain of Retinoic acid receptor RXR-alpha (Homo sapiens) (P19793 whole entry, looked up): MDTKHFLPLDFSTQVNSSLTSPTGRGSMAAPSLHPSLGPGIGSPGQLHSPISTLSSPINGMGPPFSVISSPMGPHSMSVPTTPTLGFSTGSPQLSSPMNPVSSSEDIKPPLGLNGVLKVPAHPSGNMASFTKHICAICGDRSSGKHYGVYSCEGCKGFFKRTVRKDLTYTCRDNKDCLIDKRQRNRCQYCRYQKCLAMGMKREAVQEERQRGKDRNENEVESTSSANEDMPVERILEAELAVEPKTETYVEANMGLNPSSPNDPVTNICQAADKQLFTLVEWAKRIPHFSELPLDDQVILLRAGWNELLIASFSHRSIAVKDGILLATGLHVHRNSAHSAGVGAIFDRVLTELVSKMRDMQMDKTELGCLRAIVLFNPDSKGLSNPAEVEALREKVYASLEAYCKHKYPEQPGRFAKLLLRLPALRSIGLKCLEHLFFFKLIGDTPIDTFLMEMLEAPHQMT

O=C(NC(=O)c1c(F)cccc1F)Nc1cc(Cl)c(F)c(Cl)c1F
inactive: Potency [1] | Potency [2] | Potency [3] | Potency [4]

O=CCCl
inactive: Potency [1] | Potency [2] | Potency [3] | Potency [4]

CC(C)c1ccc(O)cc1
inactive: Potency [1] | Potency [2] | Potency [3] | Potency [4]

C=CC1(C)OC(=O)N(c2cc(Cl)cc(Cl)c2)C1=O (stereo unspecified)
34.5 µM (active) and inactive: Potency [5]
inactive: Potency [2]

COP(=O)(OC)O/C(C)=C/C(=O)N(C)C
inactive: Potency [5] | Potency [2]

Cc1ccc(-c2nc3ccc(C)cn3c2CC(=O)N(C)C)cc1
active: Potency [4] 23.7 µM
inactive: Potency [1] | Potency [2] | Potency [3]

CCOC(=O)N(C)N=O
inactive: Potency [1] | Potency [2] | Potency [3]

C/C=C/CC#N
inactive: Potency [5] | Potency [2] | Potency [3]

CCN[C@@H](C)Cc1cccc(C(F)(F)F)c1
inactive: Potency [1] | Potency [2] | Potency [3]

COP(=O)(O)OC
inactive: Potency [5] | Potency [2] | Potency [3]

O=C1CC(=O)NC(=O)N1
inactive: Potency [1] | Potency [2] | Potency [3]

BrCc1ccc(Br)cc1
inactive: Potency [1] | Potency [2] | Potency [3] | Potency [4]

N=C(N)[Se]
inactive: Potency [1] | Potency [2] | Potency [3] | Potency [4]

CCOc1cc(OP(=S)(OC)OC)nc(CC)n1
inactive: Potency [1] | Potency [2] | Potency [3] | Potency [4]

NC(=O)CS(=O)C(c1ccccc1)c1ccccc1 (stereo unspecified)
inactive: Potency [1] | Potency [2] | Potency [3] | Potency [4]

NNC(N)=O
inactive: Potency [1] | Potency [2] | Potency [3] | outcome [6] | outcome [7]

CC(C)NCC(O)c1ccc([N+](=O)[O-])cc1 (stereo unspecified)
inactive: Potency [1] | Potency [2] | Potency [3]

CCOP(=S)(OCC)SCCl
inactive: Potency [1] | Potency [2] | Potency [3] | Potency [4]

Nc1c(Cl)c(F)nc(OCC(=O)O)c1Cl
inactive: Potency [5] | Potency [2] | Potency [3]

Clc1ccc(C(Cl)(Cl)Cl)cn1
inactive: Potency [1] | Potency [2] | Potency [3]

O=c1[nH]oc2c1CCNC2
inactive: Potency [1] | Potency [2] | Potency [3] | Potency [4] | outcome [6] | outcome [8] | outcome [9] | outcome [10] | outcome [7]

CCc1cc(OC)c(C[C@H](C)N)cc1OC
inactive: Potency [1] | Potency [2] | Potency [3] | Potency [4]

Clc1nc(Cl)nc(Nc2ccccc2Cl)n1
inactive: Potency [5] | Potency [2] | Potency [3]

CC1NCCOC1c1ccccc1 (stereo unspecified)
inactive: Potency [5] | Potency [2] | Potency [3] | Potency [4]

c1cncc([C@@H]2CCCCN2)c1
inactive: Potency [2] | Potency [3]

O=C(Cl)CCl
inactive: Potency [5] | Potency [2] | Potency [3] | Potency [4]

CCc1ccc(C2CCNCC2)cc1
inactive: Potency [5] | Potency [2] | Potency [3] | Potency [4]

NCC1(CC(=O)O)CCCCC1
inactive: Potency [5] | Potency [2] | Potency [4] | outcome [6] | outcome [7]

CC(C)[N+](C)(CCC(C(N)=O)(c1ccccc1)c1ccccc1)C(C)C
inactive: Potency [5] | Potency [2] | Potency [3]

CS(=O)(=O)c1ccc(C(=O)C2C(=O)CCCC2=O)c(Cl)c1COCC(F)(F)F
inactive: Potency [5] | Potency [2] | Potency [3] | Potency [4]

CCOC(=O)CC(SP(=S)(OC)OC)C(=O)OCC (stereo unspecified)
inactive: Potency [5] | Potency [2] | outcome [6]

CCCOC(=O)Cc1ccc(OCC(=O)N(CC)CC)c(OC)c1
inactive: Potency [5] | Potency [2] | Potency [4]

CNC(=O)O/N=C(/CSC)C(C)(C)C
inactive: Potency [5] | Potency [2] | Potency [3] | Potency [4]

ClC1=C(Cl)C2(Cl)C(CBr)CC1(Cl)C2(Cl)Cl (stereo unspecified)
54.5 µM (active) and inactive: Potency [3]
inactive: Potency [5] | Potency [2] | Potency [4]

CC(Cl)(Cl)Cl
inactive: Potency [5] | Potency [2] | Potency [4]

CC(=NC#N)N(C)Cc1ccc(Cl)nc1
inactive: Potency [5] | Potency [2] | Potency [3] | Potency [4]

CCCCCCC1CCOC1=O (stereo unspecified)
inactive: Potency [5] | Potency [2] | Potency [3] | Potency [4]

CCCN1CCC[C@@H]2Cc3[nH]ncc3C[C@H]21
inactive: Potency [5] | Potency [2] | Potency [3] | Potency [4] | outcome [6] | outcome [8] | outcome [9] | outcome [10] | outcome [7]

CC(C)N(Cc1ccccc1)C(=O)C(C)(C)C
inactive: Potency [5] | Potency [2] | Potency [3] | Potency [4]

CC(C)(C)c1cc(O)ccc1O
active: Potency [5] 21.9 µM and 24.5 µM
inactive: Potency [3] | Potency [4]

COc1ccc2c(C(=O)c3ccc(Cl)cc3)c(C)n(CC(=O)O)c2c1
inactive: Potency [5] | Potency [2] | Potency [4]

O=C(Cl)c1ccccc1
inactive: Potency [5] | Potency [2] | Potency [4]

CC(C)C(C)(N)C#N (stereo unspecified)
inactive: Potency [5] | Potency [2] | Potency [3]

CC(C)[C@]12CC(=O)[C@H](C)[C@H]1C2
inactive: Potency [5] | Potency [2] | Potency [3] | Potency [4]

O=C/C=C/c1ccco1
inactive: Potency [5] | Potency [2] | Potency [3] | Potency [4]

CCCC[N+](=O)[O-]
inactive: Potency [2] | Potency [4]

CCC1(c2ccccc2)C(=O)N(COC)C(=O)N(COC)C1=O
inactive: Potency [5] | Potency [2] | Potency [4]

CC(C)(N)Cc1ccc(Cl)cc1
inactive: Potency [5] | Potency [2] | Potency [3] | Potency [4]

CC(=O)OCC1=C(C(=O)O)N2C(=O)[C@@H](N)[C@H]2SC1
inactive: activity change, negative = cytotoxicity [2] 0.328% [at 19 µM] | activity, negative = inhibition [3] -17.1% [at 19 µM] | Potency [4]

C=C1CC[C@@]2(O)[C@H]3Cc4ccc(O)c5c4[C@@]2(CCN3CC2CC2)[C@H]1O5
inactive: Potency [5] | Potency [2] | Potency [4]

NC(=O)OCCCc1ccccc1
inactive: Potency [5] | Potency [2] | Potency [4]

CC[C@@H](CO)NC(=O)[C@@H]1C=C2c3cccc4c3c(cn4C)C[C@H]2N(C)C1
inactive: Potency [5] | Potency [2] | Potency [3] | Potency [4] | outcome [6] | outcome [8] | outcome [9] | outcome [10] | outcome [7]

CCOC(=O)Nc1cccc(OC(=O)Nc2ccccc2)c1
active: Potency [4] 27.3 µM
inactive: Potency [5] | Potency [2] | Potency [3]

CCNP(=S)(OC)O/C(C)=C/C(=O)OC(C)C (stereo unspecified)
inactive: Potency [5] | Potency [2] | Potency [3] | Potency [4]

CN(C)C(=O)Oc1cc(OC(=O)N(C)C)cc(C(O)CNC(C)(C)C)c1 (stereo unspecified)
inactive: Potency [2] | Potency [3] | Potency [4]

CC1N=C(N)OC1c1ccccc1 (stereo unspecified)
inactive: Potency [5] | Potency [2] | Potency [4]

[P]#[In]
inactive: Potency [5] | Potency [2] | Potency [3] | Potency [4]

Cc1ccc(Cl)c(O)c1
inactive: Potency [2] | Potency [3]
